NS1 function inh – qHTS Assay for Inhibitors of Influenza NS1 Protein Function; AID 2326, 2010; Potency, µM (top dose mostly 46.1 µM), without a hit: at the highest dose activity, positive = more growth; 0.4% of 270,000 active; calls by dose curve; also: actives are rising curves; nearly all actives have a fitted effect of over 50% in size
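A cell-based growth assay was used: compounds that relieve NS1-induced slow growth of budding yeast raise OD600. Assay medium was yeast nitrogen base with ammonium sulphate and -URA supplement, pH 6.0, with 2% galactose.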
RE007 growth inh – qHTS Assay for Inhibitors of the HIV-1 protein Vpr; AID 651644, 2012; Potency, µM (highest dose often 92.2 µM), without a hit: at the highest dose activity change, negative = less growth, hits mostly inhibitors; 0.21% of 360,000 active; S. pombe RE007 Vpr strain, BacTiter-Glo ATP luminescence, 24 h; active = well fitted falling curve with a large enough effect; inconclusive = small, poorly fitted or top-dose-only effect; inactive = no such curve, though single readings can be large or run the other way; also: % is scaled to controls: 0 for no effect and ±100 for the full control effect; nearly all actives have a fitted effect of over 50% in size
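Fission yeast strain RE007, carrying one chromosomally integrated HIV-1 vpr copy, was seeded at OD 0.01 in PMG+AL medium with 23 nL pinned compound. After 24 h at 30 °C and 99% humidity, viability was read by BacTiter-Glo luminescence.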
LmPK inhibitor – qHTS Assay for Inhibitors of Leishmania Mexicana Pyruvate Kinase (LmPK) | Q27686 | purified LmPK, Kinase-Glo ATP luminescence, 1 h | Potency, µM (doses to about 57.5 µM), inactives show at the top dose activity change, negative = inhibition, usual class: inhibitors | 0.37% of 290,000 active; also: % is scaled to controls: 0 for no effect and ±100 for the full control effect
Target sequence (Q27686 whole entry, looked up): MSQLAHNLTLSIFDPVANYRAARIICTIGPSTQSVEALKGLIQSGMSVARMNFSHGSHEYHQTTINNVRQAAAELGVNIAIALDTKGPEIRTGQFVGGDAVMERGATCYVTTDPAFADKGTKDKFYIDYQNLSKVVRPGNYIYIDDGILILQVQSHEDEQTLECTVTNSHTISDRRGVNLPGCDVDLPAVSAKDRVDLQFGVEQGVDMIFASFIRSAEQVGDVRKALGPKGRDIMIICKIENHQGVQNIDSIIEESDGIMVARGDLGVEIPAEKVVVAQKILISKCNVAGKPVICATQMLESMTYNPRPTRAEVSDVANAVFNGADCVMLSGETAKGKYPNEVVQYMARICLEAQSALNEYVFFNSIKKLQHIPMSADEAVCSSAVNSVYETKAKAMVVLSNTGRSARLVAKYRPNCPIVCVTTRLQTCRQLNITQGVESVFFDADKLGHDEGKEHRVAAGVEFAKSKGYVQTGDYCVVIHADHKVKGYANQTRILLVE
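Pyruvate kinase activity monitored as ATP production (luciferase luminescence). Conditions: 0.1 nM enzyme, 0.5 mM PEP, 0.1 mM ADP, 1 h, RT; normalized against uninhibited and no-enzyme wells.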
Sm TGR block – qHTS Assay for the Inhibitors of Schistosoma Mansoni Peroxiredoxins | Potency, µM (highest dose often 114 µM), inactives show top-dose activity change, negative = inhibition, most hits filed as inhibitors | purified TGR, DTNB reduction, TNB absorbance 405 nm | AID 485364, 2010 | Schistosoma mansoni thioredoxin glutathione reductase (TGR), Q962Y6 | 3% of 360,000 active; also: % is scaled to controls: 0 for no effect and ±100 for the full control effect; nearly all actives have a fitted effect of over 60% in size
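First, TGR (20 nM dispensed) and NADPH were mixed with compound. Second, a 15 min room-temperature incubation followed. Third, further NADPH and then DTNB were added to start the reaction. Finally, TNB absorbance was monitored kinetically.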
Giardia FBPA inh – qHTS Assay for Inhibitors of Fructose-1,6-bisphosphate Aldolase from Giardia Lamblia; A8B2U2; purified Giardia FBPA; Potency, µM (series often up to 59.6 µM), without a hit: top-dose activity, negative = inhibition, hits mostly inhibitors; 0.71% of 290,000 active; AID 2451, 2010; also: % is scaled to controls: 0 for no effect and ±100 for the full control effect; nearly all actives have a fitted effect of over 55% in size
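Giardia FBPA (40 nM reagent) was preincubated 10 min at RT with compound (up to 57.5 uM final), then substrate plus GAPDH/TPI/NAD/arsenate coupling system with diaphorase/resazurin was added; resorufin fluorescence (525/598 nm) was read after 20 min.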
Tb PYK inh – qHTS of Trypanosoma Brucei Inhibitors. pyruvate kinase (Trypanosoma brucei), Q57TT1. TbPYK enzyme, Kinase-Glo Plus ATP luminescence, 45 min. Potency, µM (top dose mostly 76.8 µM), inactives show top-dose activity, negative = inhibition, most hits filed as inhibitors. 0.12% of 410,000 active; also: % is scaled to controls: 0 for no effect and ±100 for the full control effect; nearly all actives have a fitted effect of over 50% in size
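Screened from lowest to highest concentration, compounds were pinned into TbPYK/substrate mixtures, and ADP (130 uM final) was added. Plates sat at room temperature for 45 min prior to Kinase-Glo Plus detection by luminescence.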
* marks the source's active call; other numbers are inactive results; ? = inconclusive; / = not tested or not shown; [ ] = dose if it differs, or a comment. In the library only some 3.5% were active in any assay of this set; here they are far more common. Unless noted, calls follow the shape of the dose curve; as a rule, active = well fitted curve in the direction sought with a large enough effect; inconclusive = small, poorly fitted or top-dose-only effect, or another doubt; inactive = no such curve, though single readings can be large; an effect the other way counts as inactive or inconclusive. Potency is read from the fitted curve at half-maximal effect.

SMILES	NS1 function inh	RE007 growth inh	LmPK inhibitor	Sm TGR block	Giardia FBPA inh	Tb PYK inh
COc1ccccc1CCNC(=O)CCc1c(C)c2cc3c(C)coc3cc2oc1=O	/	/	/	-1.3%	/	0.2%
O=C1CC(c2ccccc2)CC(O)=C1C=NCCN1CCN(C(=O)Cc2ccccc2)CC1 (stereo not given)	-83.7%	-5.8%	0.0%	-32.8%	0.0%	0.1%
O=C(CCCSc1nc(-c2ccco2)cc(C(F)(F)F)n1)NCC1CCCO1 (stereo not given)	-1.7%	-12.1%	1.7%	50.1µM*	0.9%	-3.1%
N#Cc1ccc2c(c1)C[C@]1(c3ccsc3)Oc3c(c(=O)oc4ccc(F)cc34)C2O1	14.8%	/	-0.4%[11.5 µM]	?	-23.4%[12.9 µM]	/
CCOc1ccc(NS(=O)(=O)c2ccc3c(c2)NC(=O)CCS3)cc1	/	/	/	2.6%	/	0.5%
Cc1cccc(OCCC(=O)NCC(=O)Nc2cccc(C)c2C)c1	12.0%	3.9%	1.4%	1.8%	15.8µM*	3.0%
Cc1cc(N2CCNCC2)nc2ccccc12	6.1%	?	-2.2%	22.4µM*	-17.4%	-5.4%
CCCCCCc1cc2cc(-c3nnc(-c4cccc(Cl)c4)o3)c(=O)oc2cc1O	/	/	/	-2.6%	/	3.7%
COc1ccc(C[C@H]2CN3C(=NC[C@@H]3Cc3ccc(O)cc3)N2C[C@H](C)NC(=O)c2ccc(C)c(Br)c2)cc1	2.3%	1.7%	3.6%	39.8µM*	-13.7%	-2.3%
C=CCN(CC=C)C(=O)c1c(OC)cccc1OC	3.4%	-2.8%	1.4%	-13.1%	3.8%	-1.8%
COc1ccc(N=C2NC(=O)/C(=C/c3ccco3)S2)cc1	-3.7%	0.4%	1.8%	31.6µM*	-5.1%	-3.7%
CSc1cccc(NC(=O)/C=C/c2ccco2)c1	/	-25.2%	1.5%	1.12µM*	-13.1%	-13.1%
COc1ccc2c3c(c(=O)oc2c1)C1O[C@](c2ccsc2)(Cc2cc(C#N)ccc21)O3	23.2%	/	0.2%[11.5 µM]	6.31µM*	-4.2%[12.9 µM]	/
C=C1C(=O)O[C@H]2[C@H]1[C@H](OC(=O)CC(=O)O[C@@H]1C[C@@H](C)[C@@H]3C=CC(=O)[C@@]3(C)[C@H]3OC(=O)C(=C)[C@H]13)C[C@@H](C)[C@H]1C=CC(=O)[C@]12C	1.3%	-15.1%	15.0%	8.91µM*	-8.9%	-12.9%
CCn1c(=O)c(=O)n(CC)c2cc(N3CCCCC3)c(NC(=O)c3cccc(OC)c3)cc21	/	/	/	5.1%	/	-6.2%
O=S(=O)(c1ccc(NC(=S)NCc2cccnc2)cc1)N1CCCCC1	-2.0%	-11.1%	5.3%	31.6µM*	1.8%	-5.3%
COc1ccc(C(=O)O/N=C(\C)c2ccccc2)cc1	-118.6%	-1.3%	6.31µM*	5.6%	-6.5%	12.6µM*
O=S(=O)(CCN1C=CC(C(F)(F)F)=NCC1)c1ccc(Cl)cc1Cl	4.1%	-15.0%	-3.0%	25.1µM*	-0.4%	4.5%
CCOC(=O)C(NC(C)=O)(Nc1ccc(S(=O)(=O)Nc2cc(C)on2)cc1)C(F)(F)F (stereo not given)	4.9%	-3.9%	-0.7%	-9.4%	0.1%	-15.2%
O=C(CCCCCCCC(=O)N1CCCC1)N1CCCC1	/	8.1%	/	/	/	-1.5%
Cc1cc(-c2n[nH]c(=S)n2/N=C/c2sccc2C)n[nH]1	5.1%	2.1%	-13.9%	-15.6%	3.9%	7.08µM*
Cc1ccc2nc(-c3cc(-c4ccccc4)no3)cn2c1	-25.4%	-5.2%	-2.7%	14.9%	0.2%	-0.2%
Cc1ccc(/C=C2\C(=O)NC(=O)N(CCc3ccc(F)cc3)C2=O)o1	6.3%	1.9%	1.3%	11.2µM*	-1.0%	-6.6%
C=CCNC(=O)c1ccc(C2SCC(=O)N2Cc2ccco2)cc1 (stereo not given)	/	-8.3%	3.7%	28.2µM*	2.6%	-13.1%
O=C1CC(Cc2ccccc2)C(=O)N1c1ncccn1 (stereo not given)	-2.9%	10.3%	5.1%	50.1µM*	2.2%	-2.0%
SMILES	NS1 function inh	RE007 growth inh	LmPK inhibitor	Sm TGR block	Giardia FBPA inh	Tb PYK inh
CCCN(C(=O)c1cc(-c2ccco2)nc2ccccc12)c1c(N)n(Cc2ccccc2)c(=O)[nH]c1=O	/	-2.2%	/	8.91µM*	/	-0.4%
O=C(NNC(=O)c1cccnc1)c1ccncc1	1.0%	83.1%	-3.7%	2.5%	-0.7%	4.4%
COCCOC(=O)/C(=C\c1cc(C(C)(C)C)c(O)c(C(C)(C)C)c1)C(C)=O	-65.5%	-5.2%	-2.4%	39.8µM*	-4.5%	1.2%
CCOc1ccc(NC(=O)CCN2CCCCC2)cc1	-15.8%	-6.9%	-6.4%	5.4%	0.3%	4.2%
O=[N+]([O-])c1ccc(-c2ccccc2)c([As](=O)(O)O)c1	-5.5%	/	-4.5%	2µM*	1.2%	0.7%
Cn1cc(S(=O)(=O)N2CCCCC2)cc1C(=O)Nc1ccc(OC(F)(F)F)cc1	/	/	/	8.0%	/	-14.4%
CN(CC1CCN(CCc2cccc(C(F)(F)F)c2)CC1)C(=O)c1ccc(F)cc1F	6.5%	8.4%	4.6%	39.8µM*	5.8%	0.2%
COc1ccccc1N1CCN(C(=O)C2CCCN(S(=O)(=O)c3ccc4c(c3)oc(=O)n4C)C2)CC1 (stereo not given)	-9.7%	-19.7%	2.0%	-2.9%	1.1%	-3.4%
CCNc1ccc(Br)cc(C(=O)/C=C/c2ccccc2Cl)c1=O	/	-7.3%	/	/	/	-10.7%
Cc1cccc2nc(COc3ccc(-c4ccccc4)cc3)cn12	-9.5%	/	25.1µM*	16.0%	0.0%	/
CCC(C)(C)n1nnnc1C(c1cc2ccc(OC)cc2[nH]c1=O)N1CCCCC1 (stereo not given)	-2.9%	-2.9%	0.9%	3.1%	6.7%	0.0%
N#C/C(=C(/O)C(Cl)(Cl)Cl)c1nc2ccccc2[nH]1	-2.0%	18.3%	-11.6%	3.98µM*	-4.5%	-1.7%
CN1CCN(S(=O)(=O)c2ccc(NC(=S)NC(=O)c3ccccc3)cc2)CC1	-5.4%	-7.8%	0.0%	?	?	-21.6%
Cc1cccc(N2C(=O)CC(Sc3nc(-c4ccccc4)c4cc(Cl)ccc4n3)C2=O)c1 (stereo not given)	?	0.5%	6.9%	3.5%	-2.3%	3.6%
O=C(/C=C/c1ccc(Br)cc1)NC(=S)N1C[C@H]2C[C@H](C1)c1cccc(=O)n1C2	-0.6%	5.2%	2.0%	-17.9%	?	-6.1%

Screens as filed in PubChem.
